Bioassay records from PubChem.
This is one part of a sample in which hits are shown more often than they occur.
nsP2pro inh: inhibitors of chikungunya virus nsP2 protease; Potency, µM (top dose mostly 24.9 µM), most hits filed as inhibitors; 31,000 tested, 1.1% active; FRET peptide cleavage, nsP2pro, fluorescence 1 h; Q8JUX6; further: nearly all actives have a fitted effect of over 60% in size
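Recombinant nsP2pro (150 nM) was preincubated with compound 15 min at room temperature in 10 mM Tris-HCl pH 8.0, 0.01% Tween 20. Peptide 2 FRET substrate (2.5 uM) was then added and fluorescence read after 1 h. Seven-point series, up to 25 uM.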
CHIKV nsP2 cell: cell-based CHIKV nsP2 protease inhibition, secondary; 450 tested, 10% active; AID 1964100; Potency, µM (top dose mostly 51.1 µM), usual class: inhibitors; shares compounds with nsP2pro inh; cell-based CHIKV nsP2 protease reporter assay; further: nearly all actives have a fitted effect of over 70% in size
NSP2 full ctr: selectivity test for CHIKV nsP2 protease inhibitors: full-length NSP2; AID 1964101; Full-length CHIKV NSP2 protease enzymatic counterscreen; 410 tested, 39% active; Potency, µM (top dose mostly 50.7 µM), most hits filed as inhibitors; shares compounds with nsP2pro inh; further: nearly all actives have a fitted effect of over 65% in size
Furin counterscr: inhibits human furin in a CHIKV nsP2 protease selectivity counterscreen. 410 tested, 6% active. shares compounds with nsP2pro inh. Recombinant human furin enzymatic counterscreen, fluorogenic substrate. AID 1964102. Potency, µM (highest dose often 50.6 µM), actives largely listed as inhibitors
Target sequence (P09958 whole entry, looked up): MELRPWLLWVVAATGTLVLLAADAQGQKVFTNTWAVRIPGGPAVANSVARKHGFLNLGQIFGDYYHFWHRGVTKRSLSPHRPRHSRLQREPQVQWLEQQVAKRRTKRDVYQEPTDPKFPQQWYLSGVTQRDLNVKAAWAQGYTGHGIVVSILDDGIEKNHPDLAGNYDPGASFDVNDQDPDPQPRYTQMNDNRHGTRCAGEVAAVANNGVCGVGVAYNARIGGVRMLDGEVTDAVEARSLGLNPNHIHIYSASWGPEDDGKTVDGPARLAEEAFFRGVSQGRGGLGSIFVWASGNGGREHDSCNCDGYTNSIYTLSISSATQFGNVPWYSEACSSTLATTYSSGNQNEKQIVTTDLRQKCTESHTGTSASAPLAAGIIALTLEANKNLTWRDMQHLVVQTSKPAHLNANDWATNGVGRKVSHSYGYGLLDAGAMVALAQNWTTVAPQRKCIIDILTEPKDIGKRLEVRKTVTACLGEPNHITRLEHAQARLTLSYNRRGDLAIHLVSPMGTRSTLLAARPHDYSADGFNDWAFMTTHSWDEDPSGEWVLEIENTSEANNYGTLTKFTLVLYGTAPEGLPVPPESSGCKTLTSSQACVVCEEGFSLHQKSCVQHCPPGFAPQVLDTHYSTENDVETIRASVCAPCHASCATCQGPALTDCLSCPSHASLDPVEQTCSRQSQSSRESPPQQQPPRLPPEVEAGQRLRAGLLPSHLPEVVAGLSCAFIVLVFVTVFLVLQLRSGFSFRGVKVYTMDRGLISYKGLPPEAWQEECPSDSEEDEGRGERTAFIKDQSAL
NS23 peptide cs: selectivity test for CHIKV nsP2 protease inhibitors: endogenous NS2/3 peptide. shares compounds with nsP2pro inh. Purified CHIKV nsP2 protease, endogenous NS2/3 peptide cleavage. 410 tested, 34% active. Potency, µM (highest dose often 51 µM), actives largely listed as inhibitors; further: nearly all actives have a fitted effect of over 55% in size
Papain cs: selectivity counter-screen for CHIKV nsP2 protease inhibitors: papain; purified papain protease activity, enzymatic inhibition; 410 tested, 5% active; shares compounds with nsP2pro inh; Potency, µM (doses to about 51 µM), most hits filed as inhibitors
nsP2pro confirm: confirmation of CHIKV nsP2 protease inhibitors; shares compounds with nsP2pro inh; CHIKV nsP2 protease enzymatic activity, qHTS; Potency, µM (doses to about 25.5 µM), actives largely listed as inhibitors; 410 tested, 43% active; AID 1964105; further: nearly all actives have a fitted effect of over 75% in size
HCV NS3 counter: selectivity counter-screen for CHIKV nsP2 protease inhibitors: HCV NS3/4A. shares compounds with nsP2pro inh. HCV NS3/4A protease biochemical counterscreen. 410 tested, 20% active. Potency, µM (highest dose often 50.9 µM), most hits filed as inhibitors; further: nearly all actives have a fitted effect of over 55% in size
A number is an active result; i = inactive; ? = inconclusive. The call rests on the fitted dose curve.

SMILES	nsP2pro inh	others
COc1ccccc1OC1(C(=O)O)CCN(c2ncnc(C)c2C)CC1	i
c1ccc(CN(Cc2ccccc2)Cc2nnc(-c3cc4ccccc4[nH]3)s2)cc1	8.9µM	CHIKV nsP2 cell=i;NSP2 full ctr=i;Furin counterscr=i;NS23 peptide cs=i;Papain cs=i;nsP2pro confirm=i;HCV NS3 counter=i
O=C(NCCc1nc2ccccc2n1CCOc1ccc(C(F)(F)F)cc1)C1CCCCC1	i
CC(C)CCNC(=O)[C@H](CC(C)C)NC(=O)[C@H]1O[C@@H]1C(=O)O	i
COc1ccc(C2Nc3ccccc3C(=O)N2Cc2cccnc2)cc1COc1c(C)cc(NC(C)=O)cc1C (centres undefined)	i
CCOc1ccc(NC(=O)CN2CCN(S(=O)(=O)c3ccc(OC)cc3)CC2)cc1	i
[Hg+][c]1ccccc1	0.56µM	CHIKV nsP2 cell=?;NSP2 full ctr=1µM;Furin counterscr=1µM;NS23 peptide cs=3.7µM;Papain cs=i;nsP2pro confirm=0.28µM;HCV NS3 counter=0.23µM
C=C1C[C@]23C[C@H]1[C@@H](O)C[C@H]2[C@@]12C=C[C@H](O)[C@@](C)(C(=O)O1)[C@H]2[C@@H]3C(=O)O	i
C=C(CCO[C@@H]1O[C@H](CO)[C@@H](O)[C@H](O)[C@H]1O)C(=O)O	?	CHIKV nsP2 cell=i;NSP2 full ctr=i;Furin counterscr=i;NS23 peptide cs=i;Papain cs=i;nsP2pro confirm=i;HCV NS3 counter=i
OC[C@@]1(O)CO[C@@H](OC[C@H]2O[C@@H](Oc3c[nH]c4ccccc34)[C@H](O)[C@@H](O)[C@@H]2O)[C@@H]1O	i
O=c1c2ccccc2nc2sc(Nc3cccc(N4CCN5CCCCC5C4)c3)nn12 (centres undefined)	i
Brc1ccc(CN2CCc3nc(N4CCN(c5ncccn5)CC4)ncc3C2)cc1	i
CCC(C)/C=C(C)/C=C/C1=CC2=C(Cl)C(=O)C(C)(OC(C)=O)C(=O)C2=CN1CCCCC(N)C(=O)O (centres undefined)	i
CCCCCCC(=O)OCC(COC(=O)CCCCCC)OC(=O)CCCCCC	i
CCn1c(-c2nonc2N)nc2c(C#CCO)ncc(OCCCN)c21	i
CC(=O)[C@@]1(O)CC[C@H]2[C@@H]3CCC4=CC(=O)CC[C@@H]4[C@H]3CC[C@@]21C	i
CC(C)c1noc([C@@H]2C[C@@H](O)CN2Cc2cc3ccccc3o2)n1	i
Fc1ccccc1C1=NC(c2ccc(C(F)(F)F)cc2)=Nc2ccccc2N1	i
CCN1C(=O)Cc2cc(C(=O)NCc3c(C)cc(C)cc3C)ccc21	i
Cc1ccc(CNS(=O)(=O)c2ccc3[nH]c4c(c3c2)CCCC4)cc1	i
O=c1c2ccccc2nc2sc(Nc3ccc4c(c3)CNC4)nn12	i
Cc1ccnc(NC(=S)N2CCN(c3cccc(C(F)(F)F)n3)CC2)c1	i
CCOc1ccc(/C=C(\C#N)C(=O)Nc2sc3c(c2C(=O)OC)C(C(=O)OC)CC3)cc1OC (centres undefined)	0.85µM	CHIKV nsP2 cell=i;NSP2 full ctr=?;Furin counterscr=i;NS23 peptide cs=5.8µM;Papain cs=i;nsP2pro confirm=4µM;HCV NS3 counter=i
Cc1cc(/C=C2/C(=O)Nc3ccccc32)cc(C)c1O	i
C[S+](=O)([O-])N1CC2(CCN(Cc3c[nH]c4ccccc34)CC2)Cc2ccccc21	i
SMILES	nsP2pro inh	others
Cc1cc(C)nc(NC(=S)N2CCN(c3ccc(Cl)c(Cl)c3)CC2)c1	i
Cc1ccc(CNCc2cccn2-c2nnc(N3CCCC3)s2)cc1	i
CCS(=O)(=O)N1CCN(c2ccc(Nc3ncc(C(N)=O)c(NC4CC4)n3)cc2)CC1	i
CS(=O)(=O)n1cc2c(n1)CN([C@H]1CO[C@H](c3cc(F)ccc3F)[C@@H](N)C1)C2	i
CC(NCc1cn(CCC(N)=O)c2ccccc12)c1ccccc1-n1cccn1 (centres undefined)	i
CCCN(CCC)[C@@H]1CCc2ccc3[nH]c(C#N)cc3c2C1	i
